This is part of a sample that, as a whole, favours compounds with a hit. Of some 83,000 tested, about 20% had one in any assay.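 Single-dose data. Exposure time 48 hours. Values below 10 considered active.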 Active and inactive are the calls of the source.
Legend:
Assay in all cases: NCI-60 one-dose screen, 48 h (100 = growth as untreated, 0 = no growth, -100 = all killed)
Conditions in all cases: 10 µM unless noted
NCI-H23 lung = test system: NCI-H23 lung
NCI-H226 lung = test system: NCI-H226 lung
NCI-H322M lung = test system: NCI-H322M lung
HOP-62 NSCLC = test system: HOP-62 NSCLC
NCI-H460 lung = test system: NCI-H460 lung
HOP-92 NSCLC = test system: HOP-92 NSCLC
NCI-H522 lung = test system: NCI-H522 lung
A549/ATCC NSCLC = test system: A549/ATCC NSCLC
786-0 renal = test system: 786-0 renal
COLO 205 colon = test system: COLO 205 colon

Measured: growth

Cn1cc(-c2noc(-c3cn(C)c4ncccc34)n2)c2cc(Cl)ccc21
active: NCI-H522 lung 7.71%
inactive: NCI-H23 lung 91.5% | NCI-H226 lung 115% | NCI-H322M lung 91.2% | HOP-62 NSCLC 93.2% | NCI-H460 lung 88% | HOP-92 NSCLC 135% | A549/ATCC NSCLC 79.7% | 786-0 renal 95.4% | COLO 205 colon 91.9%

COc1ccc(/C=C(/C2=NCCN2)n2ccc3ccccc32)cc1
inactive: NCI-H23 lung 100% | NCI-H226 lung 81.5% | NCI-H322M lung 92% | HOP-62 NSCLC 97.1% | NCI-H460 lung 93.1% | HOP-92 NSCLC 56.7% | NCI-H522 lung 85.9% | A549/ATCC NSCLC 99.8% | 786-0 renal 88.8% | COLO 205 colon 83.9%

Nc1ccc(NC(=O)c2ccccc2)c2c1C(=O)c1ccccc1C2=O
inactive: NCI-H23 lung 96.1% | NCI-H226 lung 89.5% | NCI-H322M lung 99.1% | HOP-62 NSCLC 107% | NCI-H460 lung 104% | HOP-92 NSCLC 80.2% | NCI-H522 lung 111% | A549/ATCC NSCLC 97% | 786-0 renal 103% | COLO 205 colon 109%

O=C(Nc1ccccc1)Nc1ccc(C(=O)/C=C/c2ccc(N3CCCC3)cc2)cc1
inactive: NCI-H23 lung 92.3% | NCI-H226 lung 78% | NCI-H322M lung 83.2% | HOP-62 NSCLC 63% | NCI-H460 lung 78.7% | HOP-92 NSCLC 73.8% | NCI-H522 lung 31.7% | A549/ATCC NSCLC 75.5% | 786-0 renal 93.9% | COLO 205 colon 66.6%

CCOC(=O)CCC[P+](c1ccccc1)(c1ccccc1)c1ccccc1
inactive: NCI-H23 lung 87.9% | NCI-H226 lung 108% | NCI-H322M lung 96.4% | HOP-62 NSCLC 99.8% | NCI-H460 lung 82.2% | HOP-92 NSCLC 71.4% | NCI-H522 lung 63.1% | A549/ATCC NSCLC 90.7% | 786-0 renal 101% | COLO 205 colon 71.6%

O=C(CCN1CCCCC1)c1ccc2ccccc2c1
inactive: NCI-H23 lung 103% | NCI-H226 lung 92.2% | NCI-H322M lung 98.4% | HOP-62 NSCLC 108% | NCI-H460 lung 103% | HOP-92 NSCLC 92.8% | NCI-H522 lung 93.5% | A549/ATCC NSCLC 102% | 786-0 renal 111% | COLO 205 colon 112%

CCCC(NC(=O)OCc1ccccc1)C(=O)O (stereo not given)
active: NCI-H23 lung -1.29%
inactive: NCI-H226 lung 89.5% | NCI-H322M lung 121% | HOP-62 NSCLC 111% | NCI-H460 lung 97.9% | HOP-92 NSCLC 82.2% | NCI-H522 lung 16.2% | A549/ATCC NSCLC 79.5% | 786-0 renal 108% | COLO 205 colon 137%

O=C(Oc1ccc(Cl)cc1[N+](=O)[O-])Oc1ccc(Cl)cc1[N+](=O)[O-]
inactive: NCI-H23 lung 105% | NCI-H226 lung 117% | NCI-H322M lung 122% | HOP-62 NSCLC 113% | NCI-H460 lung 111% | HOP-92 NSCLC 93.4% | NCI-H522 lung 104% | A549/ATCC NSCLC 99.2% | 786-0 renal 119% | COLO 205 colon 122%

C=C(C)[C@@H]1CC[C@]2(COCCC#N)CC[C@]3(C)[C@H](CC[C@@H]4[C@@](C)(CCCNCCC#N)[C@H](C(=C)C)CC[C@]43C)[C@@H]12
active: NCI-H460 lung 9.8% [100 µM] | HOP-92 NSCLC -14.6% [100 µM] | NCI-H522 lung -6.77% [100 µM]
inactive: NCI-H23 lung 29% [100 µM] | NCI-H226 lung 42.6% [100 µM] | NCI-H322M lung 72.2% [100 µM] | HOP-62 NSCLC 77.8% [100 µM] | A549/ATCC NSCLC 50.4% [100 µM] | 786-0 renal 16.1% [100 µM] | COLO 205 colon 11.3% [100 µM]

NS(=O)(=O)c1ccc(CCN2C(=O)/C(=C\c3ccccc3)C=C2c2ccc(Cl)cc2)cc1
inactive: NCI-H23 lung 104% | NCI-H226 lung 102% | NCI-H322M lung 89.8% | HOP-62 NSCLC 95.5% | NCI-H460 lung 99.3% | HOP-92 NSCLC 76.3% | NCI-H522 lung 91.8% | A549/ATCC NSCLC 99.1% | 786-0 renal 96.4% | COLO 205 colon 115%

COc1cc2c(cc1OCCCCCOc1ccc(-n3c(C)nc4ccccc4c3=O)cc1)N=C[C@@H]1CCCN1C2=O
active: NCI-H23 lung -20.1% | NCI-H226 lung 2.04% | NCI-H322M lung -31.2% | HOP-62 NSCLC -29% | NCI-H460 lung -31.2% | HOP-92 NSCLC -17.8% | NCI-H522 lung -33.5% | A549/ATCC NSCLC 7.25% | 786-0 renal -42.5% | COLO 205 colon -22.3%

O=C1CC(c2ccccc2)Cc2nc3ccc(Cl)cc3cc21 (stereo not given)
inactive: NCI-H23 lung 36.4% | NCI-H226 lung 20.8% | NCI-H322M lung 39.8% | HOP-62 NSCLC 35.9% | HOP-92 NSCLC 39.3% | A549/ATCC NSCLC 23.3% | 786-0 renal 37.6%
active: NCI-H460 lung 3.33% | NCI-H522 lung 3.02% | COLO 205 colon -31.7%

COc1ccc2c(c1)C(C)Cc1c(Cl)ncnc1N2C (stereo not given)
active: NCI-H23 lung 7.68% | NCI-H226 lung -3.41% | HOP-92 NSCLC 6.91% | NCI-H522 lung -49.9% | 786-0 renal 7.84% | COLO 205 colon -66%
inactive: NCI-H322M lung 36.1% | HOP-62 NSCLC 11.8% | NCI-H460 lung 16.6% | A549/ATCC NSCLC 15%

O=S(=O)(NCCCNc1nccc(-c2c(-c3cccc(F)c3)nc3occn23)n1)c1cccc2ccccc12
inactive: NCI-H23 lung 63.9% | NCI-H226 lung 36.3% | NCI-H322M lung 64.6% | HOP-62 NSCLC 74.4% | NCI-H460 lung 18.7% | HOP-92 NSCLC 63.9% | NCI-H522 lung 51.1% | A549/ATCC NSCLC 33.5% | 786-0 renal 46.5%
active: COLO 205 colon -18.1%

N#Cc1c(N2CCOCC2)nc(=S)[nH]c1-c1ccco1
active: HOP-92 NSCLC -11.6%
inactive: NCI-H23 lung 74.5% | NCI-H226 lung 63.2% | NCI-H322M lung 74.5% | HOP-62 NSCLC 35.7% | NCI-H460 lung 50.1% | NCI-H522 lung 49.6% | A549/ATCC NSCLC 83.6% | 786-0 renal 65.8% | COLO 205 colon 75.7%

CC1Cc2c(Cl)ncnc2N(C)c2ccc(O)cc21 (stereo not given)
active: 786-0 renal -3.93%
inactive: NCI-H23 lung 45.7% | NCI-H226 lung 82.2% | NCI-H322M lung 44.2% | HOP-62 NSCLC 53.8% | NCI-H460 lung 84.3% | HOP-92 NSCLC 85.1% | NCI-H522 lung 92.5% | A549/ATCC NSCLC 28.4% | COLO 205 colon 91.7%

C=C(C)[C@@H]1CC[C@]2(c3ncc(C)o3)CC[C@]3(C)[C@H](CC[C@@H]4[C@@](C)(CCC#N)[C@H](C(=C)C)CC[C@]43C)[C@@H]12
active: NCI-H23 lung -68.1% [100 µM] | NCI-H226 lung -55.2% [100 µM] | NCI-H322M lung -83.5% [100 µM] | HOP-62 NSCLC -86.1% [100 µM] | NCI-H460 lung -71.4% [100 µM] | HOP-92 NSCLC -85.7% [100 µM] | NCI-H522 lung -85.4% [100 µM] | A549/ATCC NSCLC -84.8% [100 µM] | 786-0 renal -85.6% [100 µM] | COLO 205 colon -82% [100 µM]

COc1ccc2nc3ccccc3c(NCCNCCO)c2c1
active: NCI-H23 lung -40.3% | NCI-H226 lung -10.8% | NCI-H322M lung -25% | HOP-62 NSCLC -6.96% | NCI-H460 lung -41.3% | HOP-92 NSCLC -10.7% | NCI-H522 lung -48.7% | A549/ATCC NSCLC -27% | 786-0 renal 3.89% | COLO 205 colon -75.3%

O=[N+]([O-])c1cc([N+](=O)[O-])c(NN=C(c2ccc(O)cc2)c2ccc(O)cc2)cc1Cl
inactive: COLO 205 colon 25.6%
active: NCI-H23 lung -72.9% | NCI-H226 lung -28% | NCI-H322M lung 9.47% | HOP-62 NSCLC -91.2% | NCI-H460 lung -6.95% | HOP-92 NSCLC -69.6% | NCI-H522 lung -55.1% | A549/ATCC NSCLC -71.2% | 786-0 renal -89%

CCOc1ccc2sc(NS(=O)(=O)c3ccc(N)cc3)nc2c1
inactive: NCI-H23 lung 104% | NCI-H226 lung 94.7% | NCI-H322M lung 109% | HOP-62 NSCLC 100% | NCI-H460 lung 104% | HOP-92 NSCLC 94% | NCI-H522 lung 115% | A549/ATCC NSCLC 112% | 786-0 renal 115% | COLO 205 colon 103%

CCC(Br)(CC)C(=O)c1ccc(OCC(=O)O)c(Cl)c1Cl
inactive: NCI-H23 lung 103% | NCI-H226 lung 87.4% | NCI-H322M lung 112% | HOP-62 NSCLC 119% | NCI-H460 lung 96% | HOP-92 NSCLC 102% | NCI-H522 lung 82.1% | A549/ATCC NSCLC 91.5% | 786-0 renal 117% | COLO 205 colon 108%

Nc1cc(C(=O)O)[nH]c(=S)n1
inactive: NCI-H23 lung 95.2% | NCI-H226 lung 95.2% | NCI-H322M lung 98.1% | HOP-62 NSCLC 106% | NCI-H460 lung 105% | HOP-92 NSCLC 67.7% | NCI-H522 lung 96.7% | A549/ATCC NSCLC 98.5% | 786-0 renal 100% | COLO 205 colon 112%

CC1Cc2c(ncnc2-n2cnc3ccccc32)N(C)c2ccccc21 (stereo not given)
inactive: NCI-H23 lung 48.5% | NCI-H226 lung 58.6% | NCI-H322M lung 63.7% | HOP-62 NSCLC 32.3% | NCI-H460 lung 18.7% | HOP-92 NSCLC 36.3% | NCI-H522 lung 20% | A549/ATCC NSCLC 39.3% | 786-0 renal 39.2% | COLO 205 colon 20.9%

Cc1ccc(Oc2c(/C=N/NC(=O)Cn3c(=O)sc4ccccc43)c(C)nn2-c2ccccc2)cc1
inactive: NCI-H23 lung 50.6% | NCI-H226 lung 62% | NCI-H322M lung 67.3% | HOP-62 NSCLC 71.5% | NCI-H460 lung 52% | HOP-92 NSCLC 46.1% | NCI-H522 lung 46.7% | A549/ATCC NSCLC 32.8% | 786-0 renal 80.9% | COLO 205 colon 42.4%

Nc1cc(N)c(N=Nc2ccc(S(=O)(=O)O)cc2)cc1N=Nc1ccc(-c2ccc(N=Nc3ccc(O)c(C(=O)O)c3)cc2)cc1
inactive: NCI-H23 lung 95.7% | NCI-H226 lung 92.2% | NCI-H322M lung 101% | HOP-62 NSCLC 98.8% | NCI-H460 lung 105% | HOP-92 NSCLC 108% | NCI-H522 lung 98.2% | A549/ATCC NSCLC 101% | 786-0 renal 105% | COLO 205 colon 109%

O=[N+]([O-])c1cc([N+](=O)[O-])c(C(F)(F)F)cc1NN=C(c1ccc(O)cc1)c1ccc(O)cc1
active: NCI-H23 lung -15.7% | HOP-62 NSCLC -55.4% | NCI-H460 lung -37.8% | NCI-H522 lung -61.5% | A549/ATCC NSCLC -60.4% | 786-0 renal -27.5% | COLO 205 colon -11%
inactive: NCI-H226 lung 78.6% | NCI-H322M lung 113% | HOP-92 NSCLC 108%

From PubChem BioAssay (NCI)
